# Assay results as given in paper PMC8384837, “Expanding the binding specificity for RNA recognition by a PUF domain”.
# Assays:
# Assay in all cases: yeast three-hybrid, YBZ-1, SC-Leu-His + 0.5 mM 3-AT, 4 days
# Conditions in all cases: tags: N-Gal4 AD-HA kept; label: inside an RPR1-promoter hybrid RNA with tandem MS2 sites; ssRNA
# PUM1 PUF domain R1-TRR = PUM1 PUF domain R1-TRR (Homo sapiens, UniProt Q14671 828-1176, S863T;Q867R)
# Summary of the method: (§1)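 The interaction score is the log change in variant frequency from input to selection. Scores were computed in log2 with a pseudocount of 1 for absent variants, using Illumina sequencing of PCR-amplified repeat regions. The input came from four days on SC-Leu and the selection from four days on SC-Leu-His + 0.5 mM 3-AT. The cells were strain YBZ-1 (LexA–MS2 coat fusion, HIS3 reporter) co-expressing Pumilio-1 PUF domain libraries and matching RNA elements from a centromeric plasmid.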
# PUM1 PUF domain R4-PFS = PUM1 PUF domain R4-PFS (Homo sapiens, UniProt Q14671 828-1176, N971P;H972F;Q975S)
# Summary of the method: as §1
# PUM1 PUF domain R4-PWS = PUM1 PUF domain R4-PWS (Homo sapiens, UniProt Q14671 828-1176, N971P;H972W;Q975S)
# Summary of the method: as §1
sequence,measurement,setting,value
GGCUAGAACUAGUGGAUCCCCCGGCGCCCGGCGGCUCGAGCCCGGGUAAGUGUAAAUCGUCUGCAUGCCGCCGGGCGCCAUGCCUGCAGGUCGACUCUAGAAAACAUG,binding signal,PUM1 PUF domain R1-TRR,4.23 log2 enrichment (interaction score)
GGCUAGAACUAGUGGAUCCCCCGGCGCCCGGCGGCUCGAGCCCGGGUAAGUGUAAAUUGUCUGCAUGCCGCCGGGCGCCAUGCCUGCAGGUCGACUCUAGAAAACAUG,binding signal,PUM1 PUF domain R1-TRR,3.12 log2 enrichment (interaction score)
GGCUAGAACUAGUGGAUCCCCCGGCGCCCGGCGGCUCGAGCCCGGGUAAGUGUACAUAGUCUGCAUGCCGCCGGGCGCCAUGCCUGCAGGUCGACUCUAGAAAACAUG,binding signal,PUM1 PUF domain R4-PFS,5.13 log2 enrichment (interaction score)
same,binding signal,PUM1 PUF domain R4-PWS,4.61 log2 enrichment (interaction score)
